Results reported in the supplement of paper PMC12669032.

What was measured:
Assay in all cases: growth AUC relative to DMSO control (median of replicates) (fraction); higher = more growth (less inhibition), active = hit call of the paper
Conditions in all cases: 20 µM; 24 h;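 active = AUC reduced over 20% with Padj below 0.05 in at least 2 of 3 replicates; inactive = otherwise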
[1] = test system: Akkermansia muciniphila
In short: (§1)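 Starting at OD600 0.05, gut bacterial monocultures in mGAM were grown anaerobically at 37 °C with 20 µM compound (1% DMSO) under pierced gas-permeable seals. OD600 was read every hour for 24 h, and the lowest OD of each curve was set to 0. Area under the growth curve was normalised to the plate median of solvent-only wells, or to row and column medians on the industrial chemical plate, and the median of three biological replicates grown on separate days is given.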

[2] = test system: Bacteroides caccae
In short: as §1

[3] = test system: Bacteroides clarus
In short: as §1

[4] = test system: Bacteroides dorei
In short: as §1

[5] = test system: Bacteroides stercoris
In short: as §1

[6] = test system: Bacteroides thetaiotaomicron
In short: as §1

[7] = test system: Bacteroides uniformis
In short: as §1

[8] = test system: Bifidobacterium longum subsp. longum
In short: as §1

[9] = test system: Clostridium difficile
In short: as §1

[10] = test system: Collinsella aerofaciens
In short: as §1

Measured: growth AUC

N#Cc1nn(-c2c(Cl)cc(C(F)(F)F)cc2Cl)c(N)c1S(=O)(=O)C(F)(F)F
inactive: [1] 1.09 | [2] 0.823 | [3] 0.966 | [4] 0.961 | [5] 1.16 | [6] 0.996 | [7] 0.961 | [8] 0.936 | [9] 0.866 | [10] 1.03

CCO/N=C(\CC)C1=C(O)CC(c2c(C)cc(C)cc2C)CC1=O (stereo not given)
inactive: [1] 1.1 | [2] 0.821 | [3] 1 | [4] 0.999 | [5] 0.97 | [6] 0.986 | [7] 0.962 | [8] 1.05 | [9] 0.969 | [10] 0.943

O=[N+]([O-])c1c(Cl)c(Cl)c(Cl)c(Cl)c1Cl
inactive: [1] 0.814 | [2] 0.777 | [3] 0.816 | [4] 0.972 | [5] 0.986 | [6] 0.915 | [7] 0.917 | [8] 0.808 | [9] 1.01 | [10] 1.04

COC(=O)COc1ccc(Cl)cc1Cl
inactive: [1] 0.95 | [2] 0.944 | [3] 0.983 | [4] 0.969 | [5] 0.853 | [6] 1.01 | [7] 1.04 | [8] 0.914 | [9] 1 | [10] 0.925

CC(=O)O.CCCCCCCCCCCCN=C(N)N
inactive: [1] 1.28 | [2] 1.02 | [3] 0.988 | [4] 0.985 | [5] 1.17 | [6] 1.01 | [7] 0.986 | [8] 0.917 | [9] 1 | [10] 0.972

Cl.NC1=NCCN1Cc1ccc(Cl)nc1
inactive: [1] 1.03 | [2] 1.03 | [3] 1.02 | [4] 0.975 | [5] 1.14 | [6] 1.04 | [7] 1.01 | [8] 1.02 | [9] 1.06 | [10] 1.03

CNC(=O)Oc1cccc2ccccc12
inactive: [1] 1.08 | [2] 0.993 | [3] 1.01 | [4] 0.991 | [5] 1.02 | [6] 0.998 | [7] 1.03 | [8] 1.03 | [9] 1.01 | [10] 0.987
